According to PubChem BioAssay AID1159580 (chemical genetic matrix, 2015):
The campaign covered roughly 5,500 compounds. About 2,000 (36%) were called active. Roughly 18% stayed inconclusive and do not appear here. Rule as the data show it: active = normalized growth mostly below about 0.91 (no sharp cut-off); inconclusive = no clear call, values can overlap the other calls; inactive = mostly above about 0.92. The list shows a part of the results.

Assay: chemical genetic growth profiling, strain panel (AID 1159580);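 also: tested at 20 µM; growth read once vehicle control cultures reached saturation at 30 °C; 1 = growth at the plate median or of vehicle wells; lower values mean less growth of the strain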
Details: growth OD

Measured: normalized growth

c1coc(CNc2ncnc3nc[nH]c23)c1
inactive: S. cerevisiae deletion strains, locus YJR075W, strain HOC1, stronger effect = lower value 1 | S. cerevisiae deletion strains, locus YKL009W, strain mrt4, stronger effect = lower value 1.03 | S. cerevisiae deletion strains, locus YKL068W, stronger effect = lower value 0.979 | S. cerevisiae deletion strains, locus YKL085W, strain MDH1 (second series), stronger effect = lower value 1.01 | S. cerevisiae deletion strains, locus YKL085W, strain MDH1, stronger effect = lower value 1.01 | S. cerevisiae deletion strains, locus YKL160W, strain elf1, stronger effect = lower value 1.02 | S. cerevisiae deletion strains, locus YKL190W, strain CNB1, stronger effect = lower value 0.994 | S. cerevisiae deletion strains, locus YKR001C, strain vps1, stronger effect = lower value 1 | S. cerevisiae deletion strains, locus YKR026C, strain gcn3, stronger effect = lower value 0.999 | S. cerevisiae deletion strains, locus YKR091W, strain srl3, stronger effect = lower value 0.994 | S. cerevisiae deletion strains, locus YLL001W, strain dnm1, stronger effect = lower value 1.01 | S. cerevisiae deletion strains, locus YLL026W, stronger effect = lower value 0.999 | S. cerevisiae deletion strains, locus YLL041C, strain sdh2, stronger effect = lower value 0.997 | S. cerevisiae deletion strains, locus YLR027C, strain aat2, stronger effect = lower value 1 | S. cerevisiae deletion strains, locus YLR039C, strain RIC1, stronger effect = lower value 1.01 | S. cerevisiae deletion strains, locus YLR058C, strain SHM2, stronger effect = lower value 1 | S. cerevisiae deletion strains, locus YLR102C, strain apc9, stronger effect = lower value 0.989 | S. cerevisiae deletion strains, locus YLR113W, strain HOG1, stronger effect = lower value 0.993 | S. cerevisiae deletion strains, locus YLR221C, strain rsa3, stronger effect = lower value 0.975 | S. cerevisiae deletion strains, locus YLR258W, strain gsy2, stronger effect = lower value 0.996 | S. cerevisiae deletion strains, locus YLR262C, strain YPT6 (second series), stronger effect = lower value 0.977 | S. cerevisiae deletion strains, locus YLR262C, strain YPT6, stronger effect = lower value 0.981 | S. cerevisiae deletion strains, locus YLR268W, strain sec22, stronger effect = lower value 0.97 | S. cerevisiae deletion strains, locus YLR320W, strain mms22, stronger effect = lower value 1 | S. cerevisiae deletion strains, locus YLR330W, strain CHS5, stronger effect = lower value 0.994 | S. cerevisiae deletion strains, locus YLR342W, strain FKS1 (second series), stronger effect = lower value 1.02 | S. cerevisiae deletion strains, locus YLR342W, strain FKS1, stronger effect = lower value 1.01 | S. cerevisiae deletion strains, locus YLR357W, strain rsc2, stronger effect = lower value 0.98 | S. cerevisiae deletion strains, locus YLR370C, strain arc18, stronger effect = lower value 0.993 | S. cerevisiae deletion strains, locus YLR371W, strain rom2, stronger effect = lower value 0.99 | S. cerevisiae deletion strains, locus YLR384C, strain iki3, stronger effect = lower value 1 | S. cerevisiae deletion strains, locus YLR418C, strain cdc73, stronger effect = lower value 1 | S. cerevisiae deletion strains, locus YML016C, strain PPZ1, stronger effect = lower value 1 | S. cerevisiae deletion strains, locus YML032C, strain rad52, stronger effect = lower value 0.993 | S. cerevisiae deletion strains, locus YML120C, strain ndi1, stronger effect = lower value 0.992 | S. cerevisiae deletion strains, locus YML124C, strain tub3, stronger effect = lower value 1 | S. cerevisiae deletion strains, locus YMR058W, strain fet3, stronger effect = lower value 0.998 | S. cerevisiae deletion strains, locus YMR078C, strain ctf18, stronger effect = lower value 0.994 | S. cerevisiae deletion strains, locus YMR125W, strain sto1, stronger effect = lower value 0.974 | S. cerevisiae deletion strains, locus YMR129W, stronger effect = lower value 0.988 | S. cerevisiae deletion strains, locus YMR205C, strain PFK2, stronger effect = lower value 1 | S. cerevisiae deletion strains, locus YMR223W, strain ubp8, stronger effect = lower value 1.02 | S. cerevisiae deletion strains, locus YMR231W, strain pep5, stronger effect = lower value 0.991 | S. cerevisiae deletion strains, locus YMR263W, strain SAP30, stronger effect = lower value 0.986 | S. cerevisiae deletion strains, locus YMR307W, strain GAS1, stronger effect = lower value 1.11 | S. cerevisiae deletion strains, locus YNL067W, strain RPL9B, stronger effect = lower value 0.983 | S. cerevisiae deletion strains, locus YNL071W, strain lat1, stronger effect = lower value 0.999 | S. cerevisiae deletion strains, locus YNL128W, strain TEP1, stronger effect = lower value 0.99 | S. cerevisiae deletion strains, locus YNL153C, strain GIM3, stronger effect = lower value 0.991 | S. cerevisiae deletion strains, locus YNL183C, strain NPR1, stronger effect = lower value 0.914 | S. cerevisiae deletion strains, locus YNL209W, strain ssb2, stronger effect = lower value 0.986 | S. cerevisiae deletion strains, locus YNL233W, strain BNI4, stronger effect = lower value 1.01 | S. cerevisiae deletion strains, locus YNL248C, strain rpa49, stronger effect = lower value 0.989 | S. cerevisiae deletion strains, locus YNL250W, strain rad50, stronger effect = lower value 0.995 | S. cerevisiae deletion strains, locus YNL271C, strain bni1, stronger effect = lower value 0.988 | S. cerevisiae deletion strains, locus YNL298W, strain CLA4, stronger effect = lower value 1 | S. cerevisiae deletion strains, locus YNL307C, strain MCK1, stronger effect = lower value 0.995 | S. cerevisiae deletion strains, locus YNL322C, strain KRE1 (second series), stronger effect = lower value 0.992 | S. cerevisiae deletion strains, locus YNL322C, strain KRE1, stronger effect = lower value 0.987 | S. cerevisiae deletion strains, locus YNR049C, strain mso1, stronger effect = lower value 0.999 | S. cerevisiae deletion strains, locus YNR052C, strain pop2, stronger effect = lower value 0.993 | S. cerevisiae deletion strains, locus YOL006C, strain TOP1, stronger effect = lower value 0.981 | S. cerevisiae deletion strains, locus YOL012C, strain htz1 0.989 | S. cerevisiae deletion strains, locus YOL147C, strain pex11, stronger effect = lower value 0.999 | S. cerevisiae deletion strains, locus YOR001W, strain rrp6, stronger effect = lower value 1.01 | S. cerevisiae deletion strains, locus YOR061W, strain CKA2, stronger effect = lower value 1 | S. cerevisiae deletion strains, locus YOR069W, strain VPS5, stronger effect = lower value 1 | S. cerevisiae deletion strains, locus YOR070C, strain gyp1, stronger effect = lower value 1 | S. cerevisiae deletion strains, locus YOR080W, strain dia2, stronger effect = lower value 0.995 | S. cerevisiae deletion strains, locus YOR083W, strain WHI5, stronger effect = lower value 1 | S. cerevisiae deletion strains, locus YOR106W, strain vam3, stronger effect = lower value 1 | S. cerevisiae deletion strains, locus YOR136W, strain idh2, stronger effect = lower value 0.996 | S. cerevisiae deletion strains, locus YOR144C, strain elg1, stronger effect = lower value 0.99 | S. cerevisiae deletion strains, locus YOR184W, strain ser1, stronger effect = lower value 0.997 | S. cerevisiae deletion strains, locus YOR231W, strain MKK1, stronger effect = lower value 0.998 | S. cerevisiae deletion strains, locus YOR265W, strain rbl2, stronger effect = lower value 0.996 | S. cerevisiae deletion strains, locus YOR270C, strain vph1, stronger effect = lower value 0.99 | S. cerevisiae deletion strains, locus YOR290C, strain snf2, stronger effect = lower value 0.991 | S. cerevisiae deletion strains, locus YOR316C, strain cot1, stronger effect = lower value 0.989 | S. cerevisiae deletion strains, locus YPL051W, strain arl3, stronger effect = lower value 0.996 | S. cerevisiae deletion strains, locus YPL055C, strain LGE1, stronger effect = lower value 0.978 | S. cerevisiae deletion strains, locus YPL078C, strain atp4, stronger effect = lower value 1.01 | S. cerevisiae deletion strains, locus YPL106C, strain sse1, stronger effect = lower value 0.995 | S. cerevisiae deletion strains, locus YPL240C, strain hsp82, stronger effect = lower value 1.02 | S. cerevisiae deletion strains, locus YPL241C, strain CIN2, stronger effect = lower value 1 | S. cerevisiae deletion strains, locus YPL256C, strain CLN2, stronger effect = lower value 0.965 | S. cerevisiae deletion strains, locus YPR119W, strain clb2, stronger effect = lower value 0.999 | S. cerevisiae deletion strains, locus YPR141C, strain kar3, stronger effect = lower value 0.981 | S. cerevisiae deletion strains, locus YPR163C, strain tif3, stronger effect = lower value 1 | S. cerevisiae deletion strains, locus YPR167C, strain met16, stronger effect = lower value 0.99 | S. cerevisiae deletion strains, strain wtn01, stronger effect = lower value 0.986 | S. cerevisiae strains, strain wild type, stronger effect = lower value 0.999
